Test results from PubChem BioAssay (Tox21).
Unmarked numbers belong to inactive results. Results filed as inconclusive are left out. A call without a number means that no potency is given here. Active and inactive are the calls of the source. Unless noted, calls follow the shape of the full dose curve.

What was measured:
[1] = Nuclear factor erythroid 2-related factor 2/antioxidant responsive element (Nrf2/ARE) small molecule agonists: qHTS cell viability counter screen in human keratinocytes (AID 1919968; active = well fitted curve in the direction sought with a large enough effect in the repeat runs; an effect the other way counts as inactive or inconclusive; also: nearly all actives have a fitted effect of over 55% in size)
How it was run: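 Stably transfected HaCaT (KeratinoSens), 1,500/well. Test agents in DMSO were applied for 23 h, 37 C/5% CO2. CellTiter-Fluor was incubated 1 h before the fluorescence read.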

[2] = Nuclear factor erythroid 2-related factor 2/antioxidant responsive element (Nrf2/ARE) small molecule agonists: luciferase reporter gene qHTS assay in human keratinocytes (AID 1919969); also: nearly all actives have a fitted effect of over 35% in size
[3] = biological target: Gonadotropin-releasing hormone receptor (Homo sapiens) (UniProt P30968); assay: Human gonadotropin-releasing hormone receptor (GnRHR) small molecule agonists, calcium flux assay in GnRHR-HEK293 cells (AID 1920063); also: nearly all actives have a fitted effect of over 35% in size; also: potency is read from the fitted curve at half-maximal effect
How it was run: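 Stable human GnRHR HEK293 line. 18 h plating, then calcium dye for 1 h at 37 C. Agonist-mode compound addition from DMSO stocks; fluorescence monitored 3 min.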

[4] = biological target: KiSS-1 receptor (Homo sapiens) (UniProt Q969F8); assay: Human kisspeptin (KISS1R) small molecule agonists, calcium flux assay in KISS1R-HEK293 cells (AID 1920064; active = well fitted curve in the direction sought with a large enough effect in the repeat runs; an effect the other way counts as inactive or inconclusive)
How it was run: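 After overnight (18 h) culture at 37 C/5% CO2, human KISS1R-HEK293 cells received calcium dye for 1 h, then test compound; emission at 540 nm (excitation 480 nm) was tracked for 3 min.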

[5] = G protein-coupled receptor (GPCR) small molecule agonists, calcium flux assay: HEK293 wild type cell line counter screen (AID 1920065)
How it was run: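 Following 18 h incubation at 37 C/5% CO2, plates got calcium dye for 1 h; compounds, ATP or DMSO were then pinned in and fluorescence followed kinetically (480/540 nm).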

[6] = p53 small molecule agonists, cell-based qHTS assay with rat liver microsomes (AID 1963578)
How it was run: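 Rat liver microsome activation: microsomes 0.5 mg/mL, NADPH 0.5 mg/mL final; p53RE-bla cells, 16 h 37 C; LiveBLAzer readout, 2 h RT dark.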

[7] = p53 small molecule agonists, cell-based qHTS assay with human liver microsomes: qHTS cell viability counter screen (AID 1963579); also: nearly all actives have a fitted effect of over 45% in size
How it was run: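 Luminescent CellTiter-Glo read-out, 30 min at room temperature, gauged cytotoxicity in p53RE-bla cells exposed 16 h at 37 C to DMSO-dissolved compounds with metabolic activation by human liver microsomes and NADPH, each 0.5 mg/mL final.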

[8] = p53 small molecule agonists, cell-based qHTS assay with rat liver microsomes: qHTS cell viability counter screen (AID 1963580); also: nearly all actives have a fitted effect of over 45% in size
How it was run: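 Counter screen for cytotoxicity under metabolic activation: rat liver microsomes and NADPH, 0.5 mg/mL final each, added with compounds to p53RE-bla HCT-116 cells; 16 h at 37 C, then ATP luminescence read.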

[9] = p53 small molecule agonists, cell-based qHTS assay: qHTS cell viability counter screen (AID 1963581); also: nearly all actives have a fitted effect of over 45% in size
How it was run: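 qHTS counter screen: 16 h compound exposure at 37 C of p53RE-bla HCT-116 cells (4,000 per well, seeded 5 h prior), cell viability by ATP luminescence.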

[10] = p53 small molecule agonists, cell-based qHTS assay (AID 1963582; active = well fitted activation curve with a large enough effect in the signal ratio in the repeat runs, not every such curve was filed as active; the % refers to the signal ratio)
How it was run: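 Measured: fluorescence from cleaved LiveBLAzer substrate. System: p53RE-bla cells, 16 h compound treatment at 37 C, 2 h substrate step at room temperature.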

[11] = biological target: 5-hydroxytryptamine receptor 2A (Homo sapiens) (UniProt P28223); assay: 5-hydroxytryptamine receptor 2A (HTR2A) small molecule antagonists, cell-based qHTS assay (AID 1963586); also: nearly all actives have a fitted effect of over 45% in size
How it was run: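 CHO cells stably expressing human HTR2A were plated for 18 h at 37 C, then loaded with calcium dye for 1 h. Compounds were preincubated 5 min at room temperature before DOI (4 nM solution) was added. Kinetic fluorescence was read for 3 min.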

[12] = biological target: 5-hydroxytryptamine receptor 2A (Homo sapiens) (UniProt P28223); assay: 5-hydroxytryptamine receptor 2A (HTR2A) small molecule agonists, cell-based qHTS assay (AID 1963587); also: nearly all actives have a fitted effect of over 30% in size
How it was run: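 HTR2A-CHO cells, plated 18 h at 37 C/5% CO2, dye-loaded 1 h at 37 C; compounds in DMSO added by pin tool (agonist mode). Intracellular calcium flux read as kinetic fluorescence on FDSS over 2 min at 1 s intervals.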

[13] = biological target: Muscarinic acetylcholine receptor M1 (Homo sapiens) (UniProt P11229); assay: Cholinergic receptor muscarinic 1 (CHRM1) small molecule antagonists, cell-based qHTS assay (AID 1963588); also: nearly all actives have a fitted effect of over 40% in size
How it was run: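 Compounds were tested at 15 concentrations in three independent runs. Dye-loaded CHRM1-CHO cells were exposed 5 min at room temperature before stimulation by acetylcholine added at 50nM. Intracellular calcium was read kinetically on FDSS for 3 min.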

[14] = cAMP Responsive Elements (CRE) small molecule agonists, cell-based qHTS assay (AID 1963590)
How it was run: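 Test agents in DMSO were incubated 3 h at 37 C/5% CO2 with CRE-bla HEK 293T cells seeded 18 h earlier; LiveBLAzer B/G FRET substrate was added and read after 2 h at room temperature.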

[15] = cAMP Responsive Elements (CRE) small molecule antagonists, cell-based qHTS assay (AID 1963591; active = well fitted inhibition curve with a large enough effect in the signal ratio in the repeat runs, not every such curve was filed as active; the % refers to the signal ratio)
How it was run: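 Reporter line CRE-bla HEK 293T in dialyzed-FBS DMEM; cells preincubated 18 h, treated 3 h with compound plus NKH477 (0.25 uM final); LiveBLAzer FRET, 2 h RT.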

[16] = biological target: Beta-2 adrenergic receptor (Homo sapiens) (UniProt P07550); assay: Adrenergic beta2 receptor (ADRB2) small molecule antagonists, cell-based qHTS assay (AID 1963592); also: series mostly up to about 92 µM; nearly all actives have a fitted effect of over 50% in size
How it was run: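 Assay format: CHO-ADRB2 cells, 18-20hr seeding at 37C/5% CO2, then compound plus 1nM isoproterenol agonist mix for 0.5hr RT. Homogeneous time-resolved fluorescence cAMP detection after 1hr, expressed as 665/615 nm ratio.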

[17] = biological target: Beta-2 adrenergic receptor (Homo sapiens) (UniProt P07550); assay: Adrenergic beta2 receptor (ADRB2) small molecule agonists, cell-based qHTS assay (AID 1963593);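 also: CHO cells stably overexpressing human ADRB2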
How it was run: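 CHO cells stably over-expressing ADRB2 were plated overnight at 37C, then dosed with compounds plus a stimulation mix containing 100uM IBMX and 25uM Ro-20-1724 for 0.5hr at room temperature. cAMP was measured by HTRF competition, 1hr.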

[18] = biological target: D(2) dopamine receptor (Homo sapiens) (UniProt P14416); assay: Dopamine D2 receptor (DRD2) small molecule agonists, cell-based qHTS assay (AID 1963594); also: nearly all actives have a fitted effect of over 35% in size
How it was run: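 HEK293 cells stably expressing DRD2 were cultured 24 h at 37 C, then given Ro20-1724 (0.1 mM final) and compounds for 10 min at room temperature. NKH477 (200nM) was then added for 30 min. cAMP was read by HTRF.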

[19] = biological target: D(2) dopamine receptor (Homo sapiens) (UniProt P14416); assay: Dopamine D2 receptor (DRD2) small molecule antagonists, cell-based qHTS assay (AID 1963595; active = well fitted inhibition curve with a large enough effect in the signal ratio in the repeat runs, with a control signal flat; the % refers to the signal ratio)
How it was run: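 Stable D2 receptor HEK293 line, 24 h after seeding. Compound preincubated 10 min, then quinpirole (12 nM) with forskolin analogue NKH477 (200 nM), 30 min, room temperature. Detection by time-resolved FRET of cAMP.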

[20] = biological target: Muscarinic acetylcholine receptor M1 (Homo sapiens) (UniProt P11229); assay: Cholinergic receptor muscarinic 1 (CHRM1) small molecule agonists, cell-based qHTS assay (AID 1963589); also: nearly all actives have a fitted effect of over 35% in size
How it was run: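 Kinetic fluorescence (1 s intervals) of calcium-sensitive dye in human M1 CHO cells after compound addition; cells pre-incubated 18 h at 37 C/5% CO2 and dye-loaded 1 h.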

Sequence of Beta-2 adrenergic receptor (Homo sapiens) (P07550 whole entry, looked up): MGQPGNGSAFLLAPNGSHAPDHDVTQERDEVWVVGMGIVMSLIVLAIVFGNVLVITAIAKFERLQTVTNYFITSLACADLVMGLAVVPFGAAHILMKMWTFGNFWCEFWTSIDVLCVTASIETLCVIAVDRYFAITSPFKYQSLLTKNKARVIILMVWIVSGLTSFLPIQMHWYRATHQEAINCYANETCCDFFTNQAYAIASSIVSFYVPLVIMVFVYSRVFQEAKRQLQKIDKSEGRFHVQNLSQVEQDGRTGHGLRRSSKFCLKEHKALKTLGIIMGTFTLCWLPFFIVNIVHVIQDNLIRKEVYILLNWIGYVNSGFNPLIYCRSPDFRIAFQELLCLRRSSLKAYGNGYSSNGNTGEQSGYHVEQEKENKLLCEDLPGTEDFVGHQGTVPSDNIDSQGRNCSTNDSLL
Sequence of D(2) dopamine receptor (Homo sapiens) (P14416 whole entry, looked up): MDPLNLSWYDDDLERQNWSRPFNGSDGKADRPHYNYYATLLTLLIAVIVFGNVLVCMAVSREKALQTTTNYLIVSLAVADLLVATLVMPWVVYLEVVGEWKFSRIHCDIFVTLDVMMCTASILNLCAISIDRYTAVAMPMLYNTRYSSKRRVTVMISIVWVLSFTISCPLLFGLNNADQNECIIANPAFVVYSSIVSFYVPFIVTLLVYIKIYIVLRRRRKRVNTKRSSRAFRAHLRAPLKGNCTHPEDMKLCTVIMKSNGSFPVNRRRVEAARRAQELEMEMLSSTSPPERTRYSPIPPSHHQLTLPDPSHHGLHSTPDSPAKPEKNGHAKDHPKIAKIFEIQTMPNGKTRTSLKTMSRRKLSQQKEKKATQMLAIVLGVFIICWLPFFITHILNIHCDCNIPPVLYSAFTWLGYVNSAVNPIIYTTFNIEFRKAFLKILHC
Sequence of 5-hydroxytryptamine receptor 2A (Homo sapiens) (P28223 whole entry, looked up): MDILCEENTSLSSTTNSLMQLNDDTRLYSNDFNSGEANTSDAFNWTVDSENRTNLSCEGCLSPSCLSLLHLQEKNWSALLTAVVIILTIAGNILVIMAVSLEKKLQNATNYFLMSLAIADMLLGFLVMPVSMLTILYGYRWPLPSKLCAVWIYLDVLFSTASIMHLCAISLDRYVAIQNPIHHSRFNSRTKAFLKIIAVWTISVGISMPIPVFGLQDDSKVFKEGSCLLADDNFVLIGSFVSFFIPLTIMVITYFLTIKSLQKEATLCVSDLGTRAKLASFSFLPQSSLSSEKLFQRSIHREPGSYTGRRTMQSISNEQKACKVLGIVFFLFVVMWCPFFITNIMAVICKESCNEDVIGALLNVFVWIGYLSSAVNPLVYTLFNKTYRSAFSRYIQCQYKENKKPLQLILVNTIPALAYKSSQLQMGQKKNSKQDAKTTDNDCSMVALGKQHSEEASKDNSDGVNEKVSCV
Sequence of Muscarinic acetylcholine receptor M1 (Homo sapiens) (P11229 whole entry, looked up): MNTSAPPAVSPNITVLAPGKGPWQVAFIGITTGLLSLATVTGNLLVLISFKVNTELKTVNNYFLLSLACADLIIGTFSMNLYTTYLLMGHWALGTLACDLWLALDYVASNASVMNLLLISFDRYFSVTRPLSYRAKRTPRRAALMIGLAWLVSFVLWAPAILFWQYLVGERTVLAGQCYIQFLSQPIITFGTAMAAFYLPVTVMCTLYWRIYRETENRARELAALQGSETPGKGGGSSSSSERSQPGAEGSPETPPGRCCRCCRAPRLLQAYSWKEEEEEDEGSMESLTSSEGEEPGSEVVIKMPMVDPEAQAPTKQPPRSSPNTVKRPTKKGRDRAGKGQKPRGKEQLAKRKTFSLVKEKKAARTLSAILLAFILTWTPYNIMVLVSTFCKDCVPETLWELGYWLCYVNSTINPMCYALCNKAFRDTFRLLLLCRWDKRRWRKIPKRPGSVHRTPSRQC
Sequence of KiSS-1 receptor (Homo sapiens) (Q969F8 whole entry, looked up): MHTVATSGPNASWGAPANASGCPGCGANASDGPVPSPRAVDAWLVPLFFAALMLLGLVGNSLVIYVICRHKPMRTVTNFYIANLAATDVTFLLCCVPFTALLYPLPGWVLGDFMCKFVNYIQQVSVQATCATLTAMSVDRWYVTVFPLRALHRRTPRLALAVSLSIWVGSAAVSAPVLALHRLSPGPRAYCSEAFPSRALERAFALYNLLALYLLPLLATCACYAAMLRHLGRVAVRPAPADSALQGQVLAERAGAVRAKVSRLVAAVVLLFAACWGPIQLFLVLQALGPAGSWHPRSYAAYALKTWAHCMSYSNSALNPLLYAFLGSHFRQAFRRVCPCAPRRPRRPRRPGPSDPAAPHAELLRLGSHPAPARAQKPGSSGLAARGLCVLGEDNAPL
Sequence of Gonadotropin-releasing hormone receptor (Homo sapiens) (P30968 whole entry, looked up): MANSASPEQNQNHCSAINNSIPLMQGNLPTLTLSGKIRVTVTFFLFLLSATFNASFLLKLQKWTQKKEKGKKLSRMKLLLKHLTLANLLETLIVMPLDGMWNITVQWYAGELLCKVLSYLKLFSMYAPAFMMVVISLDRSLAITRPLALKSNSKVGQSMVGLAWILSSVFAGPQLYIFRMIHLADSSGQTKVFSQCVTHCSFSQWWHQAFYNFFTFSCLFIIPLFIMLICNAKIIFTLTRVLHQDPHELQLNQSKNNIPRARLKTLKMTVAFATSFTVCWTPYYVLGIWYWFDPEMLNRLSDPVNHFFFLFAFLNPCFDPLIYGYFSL

CCCCC(CC)COC(=O)CCCCC(=O)OCc1ccccc1 (stereo not given)
Potency [1]: inactive | Potency [2]: inactive | Potency [3]: inactive | Potency [4]: inactive | Potency [5]: inactive | Potency [6]: inactive | Potency [7]: inactive | Potency [8]: inactive | Potency [9]: inactive | Potency [10]: inactive | Potency [11]: inactive | Potency [12]: inactive | Potency [13]: inactive | Potency [14]: inactive | Potency [15]: inactive | Potency [16]: inactive | Potency [17]: inactive | Potency [18]: inactive | Potency [19]: inactive

COC(=O)c1cc(Cl)ccc1[N+](=O)[O-]
Potency [1]: inactive | Potency [2]: inactive | Potency [3]: inactive | Potency [4]: inactive | Potency [5]: inactive | Potency [6]: inactive | Potency [7]: inactive | Potency [8]: inactive | Potency [9]: inactive | Potency [10]: inactive | Potency [11]: inactive | Potency [12]: inactive | Potency [13]: inactive | Potency [20]: inactive | Potency [14]: inactive | Potency [16]: inactive | Potency [18]: inactive | Potency [19]: inactive

CC1(C)C(=O)NC(=O)N1CO
Potency [1]: inactive | Potency [2]: inactive | Potency [3]: inactive | Potency [4]: inactive | Potency [5]: inactive | Potency [6]: inactive | Potency [7]: inactive | Potency [8]: inactive | Potency [9]: inactive | Potency [10]: inactive | Potency [12]: inactive | Potency [13]: inactive | Potency [20]: inactive | Potency [14]: inactive | Potency [15]: inactive | Potency [16]: inactive | Potency [17]: inactive | Potency [18]: inactive | Potency [19]: inactive

CCCCCCCCCCCCCCCCCCCl
activity change, negative = cytotoxicity [1]: -0.678% [at 8.39 µM] | activity, positive = activation [2]: -2.4% [at 8.39 µM] | activity change [3]: 0.0314% [at 5.22 µM, hits give high values] | activation [4]: 6.45% [at 6.97 µM] | activation [5]: 0.281% [at 5.23 µM] | activation [6]: 2.88% [at 5.99 µM] | activity change, negative = cytotoxicity [7]: 1.68% [at 5.99 µM] | activity change, negative = cytotoxicity [8]: 2.02% [at 5.99 µM] | activity change, negative = cytotoxicity [9]: -9.11% [at 5.99 µM] | activation [10]: -3.59% [at 5.99 µM] | activity, negative = inhibition [11]: -6.54% [at 5.62 µM] | activation [12]: -0.0042% [at 7.02 µM] | activity, negative = inhibition [13]: 10% [at 5.58 µM] | activation [20]: 0.0826% [at 6.97 µM] | activation [14]: 0.946% [at 8.39 µM] | activity change, negative = inhibition [15]: -6.83% [at 8.39 µM] | activity change, negative = inhibition [16]: 8.82% [at 8.39 µM] | activation [18]: 0.784% [at 8.39 µM] | activity change, negative = inhibition [19]: 3.22% [at 8.38 µM]

CC(=O)OCCC(C)CC(C)(C)C (stereo not given)
Potency [1]: inactive | Potency [2]: inactive | Potency [3]: inactive | Potency [4]: inactive | Potency [5]: inactive | Potency [6]: inactive | Potency [7]: inactive | Potency [8]: inactive | Potency [9]: inactive | Potency [10]: inactive | Potency [11]: inactive | Potency [12]: inactive | Potency [20]: inactive | Potency [14]: inactive | Potency [15]: inactive | Potency [17]: inactive | Potency [19]: inactive

CN(C)CCCN(C)C
activity change, negative = cytotoxicity [1]: 3.36% [at 8.39 µM] | activity, positive = activation [2]: -12.5% [at 8.39 µM] | activity change [3]: -0.775% [at 5.22 µM, hits give high values] | activation [4]: -0.798% [at 6.97 µM] | activation [5]: -1.22% [at 5.23 µM] | activation [6]: 5.56% [at 5.99 µM] | activity change, negative = cytotoxicity [7]: -2.9% [at 5.99 µM] | activity change, negative = cytotoxicity [8]: 0.34% [at 5.99 µM] | activity change, negative = cytotoxicity [9]: -23% [at 5.99 µM] | activation [10]: 3.48% [at 5.99 µM] | activity, negative = inhibition [11]: 12.1% [at 5.62 µM] | activation [12]: -0.769% [at 7.02 µM] | activity, negative = inhibition [13]: 1.9% [at 5.58 µM] | activation [20]: -0.0477% [at 6.97 µM] | activation [14]: -0.0363% [at 8.39 µM] | activity change, negative = inhibition [16]: 3.37% [at 8.39 µM] | activity change, negative = inhibition [19]: 3.98% [at 8.38 µM]

C[N+](C)(C)CCOC(N)=O
Potency [1]: inactive | Potency [2]: inactive | Potency [3]: 2390 nM (active) | Potency [4]: inactive | Potency [5]: inactive | Potency [6]: inactive | Potency [7]: inactive | Potency [8]: inactive | Potency [9]: inactive | Potency [10]: inactive | Potency [14]: inactive | Potency [15]: inactive | Potency [16]: inactive | Potency [17]: inactive | Potency [18]: inactive | Potency [19]: inactive
